From PubChem BioAssay
Activity calls are given as the source filed them.

How the values were obtained:
[1] = system: PRMT1 (protein arginine N-methyltransferase 1); assay: small molecules binding arginine methyltransferase PRMT1 – biochemical, small-molecule microarray, 635 nm fluorescence, primary screen (AID 1088); conditions: higher = more signal;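 also: binding of Prmt1 protein to compounds spotted on small-molecule microarray slides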
[2] = growth effects on S. cerevisiae YJM789 – YJM789 clinical isolate, OD600, 24 h, basal, primary screen (AID 1089); conditions: higher = more signal, called active from +8 up or from −8 down;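 also: growth of clinical yeast isolate S. cerevisiae YJM 789 seeded 1000 cells per well; test concentration not given here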
[3] = S. pombe growth modifiers, basal conditions – strain 972, OD600, 24 h, no modulator, primary screen (AID 1090);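 also: basal condition with compound alone and no growth modifier present; test concentration not given here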; conditions: S. pombe 972 growth, higher = more signal, called active from +8 up or from −8 down
[4] = budding yeast growth modifiers under rapamycin – strain BY4716, OD600, 96 h, primary screen (AID 1091); also: test concentration not given here; conditions: S. cerevisiae BY4716 + rapamycin, higher = more signal, called active from +8 up or from −8 down
[5] = target: Torsin-1A-interacting protein 2 (Homo sapiens) (UniProt Q8NFQ8); assay: small molecules binding lysate-expressed LULL1 – cell lysate, human LULL1 lysate, 635/667 nm fluorescence, primary screen (AID 1092); conditions: small-molecule microarray, hLULL1 lysate binding, 635 nm fluorescence; higher = more signal;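 also: probe is lysate of COS7 cells overexpressing human LULL1; score merges per-feature 667 nm fluorescence with signal-to-noise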
Sequence of Torsin-1A-interacting protein 2 (Homo sapiens) (Q8NFQ8 whole entry, looked up): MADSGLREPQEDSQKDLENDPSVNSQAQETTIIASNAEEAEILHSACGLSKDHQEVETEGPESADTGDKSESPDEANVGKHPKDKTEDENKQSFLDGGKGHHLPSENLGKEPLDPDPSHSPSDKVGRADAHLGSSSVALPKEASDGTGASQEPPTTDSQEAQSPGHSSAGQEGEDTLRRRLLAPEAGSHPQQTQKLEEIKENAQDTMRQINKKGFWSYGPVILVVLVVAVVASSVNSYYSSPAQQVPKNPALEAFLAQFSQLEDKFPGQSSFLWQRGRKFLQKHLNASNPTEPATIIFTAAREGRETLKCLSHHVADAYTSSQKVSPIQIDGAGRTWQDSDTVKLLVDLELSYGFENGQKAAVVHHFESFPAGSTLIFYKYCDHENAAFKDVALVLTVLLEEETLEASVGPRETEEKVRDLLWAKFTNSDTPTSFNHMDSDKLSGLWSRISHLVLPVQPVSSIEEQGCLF

[6] = optical density change of DRC41 E. coli – strain DRC41, OD650, 24 h, E. coli filamentation project, primary screen (AID 1093);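 also: MC1000 strain lacking acrAB efflux and sulA so SOS filamentation is blocked; test concentration not given here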; conditions: E. coli DRC41 growth, higher = more signal, called active from +8 up or from −8 down
[7] = probe aLefty2 binding to arrayed compounds – biochemical, biotinylated probe, 635/667 nm fluorescence, primary screen (AID 1094); conditions: small-molecule microarray, higher = more signal;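 also: score merges spot fluorescence near 667 nm with spot signal-to-noise ratio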
[8] = system: Noggin (protein binding on small-molecule microarray); assay: small molecules binding Noggin protein – biochemical, 635/667 nm fluorescence, primary screen (AID 1095); conditions: 635 nm fluorescence, higher = more signal;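 also: score merges 667 nm feature fluorescence with signal to noise over triplicate slides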
[9] = target: Neurogenic locus notch homolog protein 3 (Homo sapiens) (UniProt Q9UM47); assay: small molecules binding NOTCH3 protein – biochemical, 635/667 nm fluorescence, primary screen (AID 1096); conditions: small-molecule microarray, 635 nm fluorescence, higher = more signal
Sequence of Neurogenic locus notch homolog protein 3 (Homo sapiens) (Q9UM47 whole entry, looked up): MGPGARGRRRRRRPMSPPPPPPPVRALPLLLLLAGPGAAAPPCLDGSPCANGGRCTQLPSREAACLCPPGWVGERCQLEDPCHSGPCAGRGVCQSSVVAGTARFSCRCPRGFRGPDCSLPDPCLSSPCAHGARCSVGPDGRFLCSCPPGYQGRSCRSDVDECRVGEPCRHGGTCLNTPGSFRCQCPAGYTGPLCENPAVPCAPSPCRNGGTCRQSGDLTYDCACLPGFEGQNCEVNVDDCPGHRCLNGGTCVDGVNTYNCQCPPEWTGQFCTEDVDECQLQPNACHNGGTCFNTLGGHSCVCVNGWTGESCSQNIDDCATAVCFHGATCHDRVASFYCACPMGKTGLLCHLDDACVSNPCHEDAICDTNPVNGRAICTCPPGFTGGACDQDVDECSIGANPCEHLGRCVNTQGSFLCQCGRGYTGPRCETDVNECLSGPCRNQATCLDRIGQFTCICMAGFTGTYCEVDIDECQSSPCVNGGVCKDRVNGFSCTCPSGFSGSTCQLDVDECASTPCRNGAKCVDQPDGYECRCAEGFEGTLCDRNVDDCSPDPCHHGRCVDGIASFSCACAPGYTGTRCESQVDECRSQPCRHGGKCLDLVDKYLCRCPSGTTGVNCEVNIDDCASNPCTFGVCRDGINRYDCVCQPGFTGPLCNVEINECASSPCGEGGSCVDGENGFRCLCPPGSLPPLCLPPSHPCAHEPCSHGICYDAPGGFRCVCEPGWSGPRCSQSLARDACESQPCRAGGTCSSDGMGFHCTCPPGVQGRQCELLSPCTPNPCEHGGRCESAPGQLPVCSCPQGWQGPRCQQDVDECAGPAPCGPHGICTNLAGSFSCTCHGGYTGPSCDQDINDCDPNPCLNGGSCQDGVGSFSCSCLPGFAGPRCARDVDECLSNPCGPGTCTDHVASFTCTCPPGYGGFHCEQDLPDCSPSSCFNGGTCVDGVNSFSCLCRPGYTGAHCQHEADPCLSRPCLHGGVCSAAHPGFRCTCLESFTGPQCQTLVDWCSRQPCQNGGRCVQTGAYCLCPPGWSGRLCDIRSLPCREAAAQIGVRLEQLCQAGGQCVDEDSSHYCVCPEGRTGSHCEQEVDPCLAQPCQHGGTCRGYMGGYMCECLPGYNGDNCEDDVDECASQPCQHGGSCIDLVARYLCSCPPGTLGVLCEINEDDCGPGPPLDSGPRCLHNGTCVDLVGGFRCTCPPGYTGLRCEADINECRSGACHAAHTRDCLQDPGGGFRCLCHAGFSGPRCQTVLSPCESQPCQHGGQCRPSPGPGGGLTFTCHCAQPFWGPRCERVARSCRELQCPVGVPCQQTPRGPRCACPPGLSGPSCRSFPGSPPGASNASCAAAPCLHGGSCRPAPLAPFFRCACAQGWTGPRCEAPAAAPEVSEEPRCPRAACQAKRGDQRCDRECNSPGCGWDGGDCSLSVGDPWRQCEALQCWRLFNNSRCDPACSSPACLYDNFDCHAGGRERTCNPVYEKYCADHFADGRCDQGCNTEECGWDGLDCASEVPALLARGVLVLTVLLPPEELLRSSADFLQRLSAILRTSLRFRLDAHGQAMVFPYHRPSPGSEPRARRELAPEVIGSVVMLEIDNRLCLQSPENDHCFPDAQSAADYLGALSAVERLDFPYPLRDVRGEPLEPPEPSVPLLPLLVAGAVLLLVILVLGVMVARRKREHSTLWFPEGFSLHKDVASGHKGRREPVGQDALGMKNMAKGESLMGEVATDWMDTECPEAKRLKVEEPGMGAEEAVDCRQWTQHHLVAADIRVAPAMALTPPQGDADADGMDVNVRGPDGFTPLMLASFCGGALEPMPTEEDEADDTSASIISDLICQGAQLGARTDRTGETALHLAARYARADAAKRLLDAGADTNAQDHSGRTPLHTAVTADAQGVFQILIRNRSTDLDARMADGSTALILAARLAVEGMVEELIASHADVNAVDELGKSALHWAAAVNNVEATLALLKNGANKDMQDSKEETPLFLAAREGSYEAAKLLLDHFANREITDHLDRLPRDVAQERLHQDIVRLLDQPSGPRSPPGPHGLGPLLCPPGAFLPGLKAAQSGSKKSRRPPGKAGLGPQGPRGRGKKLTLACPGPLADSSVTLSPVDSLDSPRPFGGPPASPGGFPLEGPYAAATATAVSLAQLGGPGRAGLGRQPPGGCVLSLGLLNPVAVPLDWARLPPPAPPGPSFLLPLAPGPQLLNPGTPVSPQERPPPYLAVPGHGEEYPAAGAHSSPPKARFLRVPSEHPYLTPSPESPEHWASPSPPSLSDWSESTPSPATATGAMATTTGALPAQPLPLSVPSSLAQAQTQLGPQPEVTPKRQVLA

[10] = probe aEGFR binding to arrayed compounds – biochemical, biotinylated probe, 635/667 nm fluorescence, primary screen (AID 1097); conditions: small-molecule microarray, higher = more signal;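 also: probe is a biotinylated anti-EGFR antibody binding compounds printed on slides; score combines fluorescence near 667 nm and signal to noise of each spot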

OCCCc1cc[n+](Cc2cccc(OC(F)(F)F)c2)cc1
composite z-score [1]: 1.54
z-score [2]: -0.747 (inactive)
z-score [3]: -3.01 (inactive)
z-score [4]: 0.71 (inactive)
composite z-score [5]: 3.24
z-score [6]: -1.65 (inactive)
composite z-score [7]: 0.2
composite z-score [8]: 0.962
composite z-score [9]: 1.04
composite z-score [10]: -0.0084

O=C1O[C@@H](c2ccccc2)[C@@H](c2ccccc2)N2[C@@H](c3ccc(O)cc3)[C@]3(C(=O)Nc4ccccc43)[C@@H](C(=O)NC[C@H](O)c3ccccc3)[C@H]12
composite z-score [1]: 0.867
z-score [2]: 0.3 (inactive)
z-score [3]: 0.572 (inactive)
z-score [4]: 1.49 (inactive)
composite z-score [5]: 2.02
z-score [6]: 1.76 (inactive)
composite z-score [7]: -0.12
composite z-score [8]: 0.753
composite z-score [9]: 0.0385
composite z-score [10]: -0.112

CCOC(=O)C[C@H]1[C@H](OC(=O)c2ccc(C(=O)c3ccccc3)cc2)[C@@H](NC(=O)c2ccc3ccccc3n2)c2cc(OCCCO)ccc2N1C(=O)c1ccc2ccccc2n1
composite z-score [1]: 0.424
z-score [2]: 0.179 (inactive)
z-score [3]: 0.0242 (inactive)
z-score [4]: 0.418 (inactive)
composite z-score [5]: 1.34
z-score [6]: 1.12 (inactive)
composite z-score [7]: 0.109
composite z-score [8]: 0.192
composite z-score [9]: 0.486
composite z-score [10]: 0.0746

COCCOC(=O)N1C(=O)[C@@]2(c3cc(C#CC4=CCCCC4)ccc31)[C@H](c1ccc(OCCO)cc1)N1[C@H](c3ccccc3)[C@H](c3ccccc3)OC(=O)[C@H]1[C@@H]2C(=O)Nc1nc2ccccc2s1
composite z-score [1]: 1.55
z-score [2]: 1.09 (inactive)
z-score [3]: 1.04 (inactive)
z-score [4]: 3.21 (inactive)
composite z-score [5]: 3.06
z-score [6]: 1.9 (inactive)
composite z-score [7]: -0.0242
composite z-score [8]: 0.772
composite z-score [9]: 1.08
composite z-score [10]: -0.0164

C=C(C(=O)CC[C@@H](OC(=O)c1cccnc1)c1ccc(OCCO)cc1)C(C)C
composite z-score [1]: 1.57
z-score [2]: -24.3 (active)
z-score [3]: -20.5 (active)
z-score [4]: -4.75 (inactive)
composite z-score [5]: 0.111
z-score [6]: -0.808 (inactive)
composite z-score [7]: -0.209
composite z-score [8]: 1.58
composite z-score [9]: 0.344
composite z-score [10]: -0.0972

CCCC[C@@H]1C[C@H]1[C@@H](NC(=O)c1ccccc1)c1ccccc1
composite z-score [1]: -0.352
z-score [2]: 0.588 (inactive)
z-score [3]: 1.02 (inactive)
z-score [4]: 1.54 (inactive)
composite z-score [5]: 0.981
z-score [6]: -0.404 (inactive)
composite z-score [7]: 0.302
composite z-score [8]: 0.226
composite z-score [9]: 0.571
composite z-score [10]: 0.104

CCOC(=O)C[C@H]1[C@H](OC(=O)c2ccccc2-c2ccccc2)[C@@H](NC(=O)c2ccc(-c3ccccc3)cc2)c2cc(OCCCO)ccc2N1C(=O)c1ccccc1
composite z-score [1]: 0.997
z-score [2]: 0.742 (inactive)
z-score [3]: 0.5 (inactive)
z-score [4]: 1.7 (inactive)
composite z-score [5]: 1.99
z-score [6]: 1.04 (inactive)
composite z-score [7]: -0.0888
composite z-score [8]: 0.603
composite z-score [9]: 0.695
composite z-score [10]: 0.104

COCCOC(=O)N1C(=O)[C@@]2(c3cc(C#CC4=CCCCC4)ccc31)[C@H](C(=O)N1CCN(c3ncccn3)CC1)[C@H]1C(=O)O[C@H](c3ccccc3)[C@H](c3ccccc3)N1[C@@H]2c1ccc(OCCO)cc1
composite z-score [1]: 1.55
z-score [2]: 1.48 (inactive)
z-score [3]: 0.442 (inactive)
z-score [4]: 3.23 (inactive)
composite z-score [5]: 2.02
z-score [6]: 0.0301 (inactive)
composite z-score [7]: 0.415
composite z-score [8]: 0.554
composite z-score [9]: 1.14
composite z-score [10]: 0.145

CN(C)CCCCCCNC(=O)[C@@H]1C[C@@H]2C(=O)N[C@@H](Cc3ccccc3)C(=O)N2[C@@H]1c1cccc(OCCO)c1
composite z-score [1]: 1.55
z-score [2]: -1.49 (inactive)
z-score [3]: -1.07 (inactive)
z-score [4]: -0.567 (inactive)
composite z-score [5]: 2.67
z-score [6]: 0.698 (inactive)
composite z-score [7]: 0.0498
composite z-score [8]: 1.05
composite z-score [9]: 1.13
composite z-score [10]: -0.0492

CO[C@H]1O[C@H](CO)[C@@H](OC(=O)Nc2ccc3c(c2)OCO3)[C@H](OC(=O)Nc2ccc3c(c2)OCO3)[C@H]1OC(=O)Nc1ccc2c(c1)OCO2
composite z-score [1]: 1.54
z-score [2]: 1.68 (inactive)
z-score [3]: 0.861 (inactive)
z-score [4]: 3.19 (inactive)
composite z-score [5]: 3.5
z-score [6]: 0.922 (inactive)
composite z-score [7]: 0.151
composite z-score [8]: 0.816
composite z-score [9]: 1.03
composite z-score [10]: -0.0455

COCCCNC(=O)[C@@]1(C)c2ccccc2C(=O)N(Cc2ccccc2)[C@H]1c1ccc(CO)cc1
composite z-score [1]: 1.46
z-score [2]: -0.21 (inactive)
z-score [3]: -1.31 (inactive)
z-score [4]: -0.0048 (inactive)
composite z-score [5]: 3.43
z-score [6]: -0.336 (inactive)
composite z-score [7]: -0.11
composite z-score [8]: -0.694
composite z-score [9]: 0.0118
composite z-score [10]: -0.168

Cc1ccc(S(=O)(=O)N2CC(C(=O)O)=CCC2c2ccccc2)cc1 (stereo not given)
composite z-score [1]: 0.461
z-score [2]: -0.224 (inactive)
z-score [3]: 1.29 (inactive)
z-score [4]: -0.0893 (inactive)
composite z-score [5]: 2.89
z-score [6]: -1.11 (inactive)
composite z-score [7]: 0.431
composite z-score [8]: -1.22
composite z-score [9]: -0.231
composite z-score [10]: 0.254

CS(=O)(=O)CCOC(=O)C1=CC(c2ccc(CO)cc2)=CC(c2cccs2)N(Cc2cccc(OC(F)(F)F)c2)C=C1C(=O)OCCS(C)(=O)=O (stereo not given)
composite z-score [1]: 1.34
z-score [2]: -0.246 (inactive)
z-score [3]: -3.38 (inactive)
z-score [4]: 2.41 (inactive)
composite z-score [5]: 3.12
z-score [6]: -0.575 (inactive)
composite z-score [7]: -0.0833
composite z-score [8]: 0.333
composite z-score [9]: 0.856
composite z-score [10]: -0.0688

C=CC[C@]1(C(=O)O)N=C(c2ccc(OCCCO)cc2)O[C@H]1c1ccccc1CN=[N+]=[N-]
composite z-score [1]: -0.697
z-score [2]: 0.442 (inactive)
z-score [3]: 0.263 (inactive)
z-score [4]: 0.602 (inactive)
composite z-score [5]: 1.55
z-score [6]: 0.143 (inactive)
composite z-score [7]: -0.135
composite z-score [8]: -0.383
composite z-score [9]: -0.522
composite z-score [10]: -0.0239
